Bioassay records deposited in PubChem by National Center for Advancing Translational Sciences (NCATS).
PI5P4Ka inh: inhibitors of human PI5P4K alpha | P48426 | PI5P4Kalpha enzyme, ADP-Glo luminescence, 60 min; hits give low values | max response, % | hit rate 1.2% among 330,000; active = max response of -50% or lower; inconclusive = between -30% and -50%; inactive = -30% or higher; also: value at the top dose of about 77 µM
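Quantitative HTS of the MLSMR library against PI5P4Kalpha with substrate. ATP added last at 5 microM final; room temperature, 60 minutes. Remaining ATP depleted, ADP converted and read as luminescence.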
USP2a inh: USP2a (human) protease inhibition; O75604; Potency, µM (titrated, usually from 38.3 µM), without a hit: top-dose activity change, negative = inhibition, actives largely listed as inhibitors; USP2 core, Ub-CHOP2 coupled fluorogenic reporter, 485/531; hit rate 0.01% among 330,000;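 also: potency is read from the fitted curve at half-maximal effect; plate controls were DMSO wells for no effect and full inhibition by NEM control for full effect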
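USP2 core (10nM final) preincubated 30min RT with compound in 20mM Tris-HCl pH 8.0, 2mM CaCl2, 2mM beta-mercaptoethanol, 0.05% CHAPS; 25nM Ub-CHOP2 plus 25nM reporter substrate added, fluorescence (Ex485/Em531) read after 60min.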
USP1-UAF1 inh: inhibitors of human USP1/UAF1 deubiquitinase; hit rate 0.23% among 390,000; recombinant USP1/UAF1, Ub-Rhodamine cleavage fluorescence; O94782; AID 743255; Potency, µM (doses to about 57.1 µM), inactives show at the highest dose activity change, negative = inhibition, most hits filed as inhibitors; also: potency is read from the fitted curve at half-maximal effect; nearly all actives have a fitted effect of over 60% in size
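High-throughput fluorogenic screen: 1nM USP1/UAF1 complex, Ub-Rho substrate 150nM final, 50mM HEPES pH 7.8 with 0.5mM EDTA, 0.1 mg/ml BSA, 1mM TCEP and 0.01% Tween-20.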
PLK1 PBD inh: PLK1 (human) polo-box domain binding inhibition. P53350. Plk1 PBD binding of FITC phosphopeptide, fluorescence polarization. Potency, µM, for the others: max response, negative = inhibition, usual class: inhibitors. hit rate 2.8% among 360,000. AID 720504; also: potency is read from the fitted curve at half-maximal effect; series mostly up to about 57 µM; nearly all actives have a fitted effect of over 65% in size
WRN helicase inh: blocks human WRN helicase | WRN helicase unwinding, fluorescent forked duplex, kinetic | Potency, µM (titrated, usually from 114 µM), for inactives: top-dose activity change, negative = inhibition, actives largely listed as inhibitors | hit rate 0.46% among 360,000; also: potency is read from the fitted curve at half-maximal effect; nearly all actives have a fitted effect of over 55% in size
Target sequence (Q14191 whole entry, looked up): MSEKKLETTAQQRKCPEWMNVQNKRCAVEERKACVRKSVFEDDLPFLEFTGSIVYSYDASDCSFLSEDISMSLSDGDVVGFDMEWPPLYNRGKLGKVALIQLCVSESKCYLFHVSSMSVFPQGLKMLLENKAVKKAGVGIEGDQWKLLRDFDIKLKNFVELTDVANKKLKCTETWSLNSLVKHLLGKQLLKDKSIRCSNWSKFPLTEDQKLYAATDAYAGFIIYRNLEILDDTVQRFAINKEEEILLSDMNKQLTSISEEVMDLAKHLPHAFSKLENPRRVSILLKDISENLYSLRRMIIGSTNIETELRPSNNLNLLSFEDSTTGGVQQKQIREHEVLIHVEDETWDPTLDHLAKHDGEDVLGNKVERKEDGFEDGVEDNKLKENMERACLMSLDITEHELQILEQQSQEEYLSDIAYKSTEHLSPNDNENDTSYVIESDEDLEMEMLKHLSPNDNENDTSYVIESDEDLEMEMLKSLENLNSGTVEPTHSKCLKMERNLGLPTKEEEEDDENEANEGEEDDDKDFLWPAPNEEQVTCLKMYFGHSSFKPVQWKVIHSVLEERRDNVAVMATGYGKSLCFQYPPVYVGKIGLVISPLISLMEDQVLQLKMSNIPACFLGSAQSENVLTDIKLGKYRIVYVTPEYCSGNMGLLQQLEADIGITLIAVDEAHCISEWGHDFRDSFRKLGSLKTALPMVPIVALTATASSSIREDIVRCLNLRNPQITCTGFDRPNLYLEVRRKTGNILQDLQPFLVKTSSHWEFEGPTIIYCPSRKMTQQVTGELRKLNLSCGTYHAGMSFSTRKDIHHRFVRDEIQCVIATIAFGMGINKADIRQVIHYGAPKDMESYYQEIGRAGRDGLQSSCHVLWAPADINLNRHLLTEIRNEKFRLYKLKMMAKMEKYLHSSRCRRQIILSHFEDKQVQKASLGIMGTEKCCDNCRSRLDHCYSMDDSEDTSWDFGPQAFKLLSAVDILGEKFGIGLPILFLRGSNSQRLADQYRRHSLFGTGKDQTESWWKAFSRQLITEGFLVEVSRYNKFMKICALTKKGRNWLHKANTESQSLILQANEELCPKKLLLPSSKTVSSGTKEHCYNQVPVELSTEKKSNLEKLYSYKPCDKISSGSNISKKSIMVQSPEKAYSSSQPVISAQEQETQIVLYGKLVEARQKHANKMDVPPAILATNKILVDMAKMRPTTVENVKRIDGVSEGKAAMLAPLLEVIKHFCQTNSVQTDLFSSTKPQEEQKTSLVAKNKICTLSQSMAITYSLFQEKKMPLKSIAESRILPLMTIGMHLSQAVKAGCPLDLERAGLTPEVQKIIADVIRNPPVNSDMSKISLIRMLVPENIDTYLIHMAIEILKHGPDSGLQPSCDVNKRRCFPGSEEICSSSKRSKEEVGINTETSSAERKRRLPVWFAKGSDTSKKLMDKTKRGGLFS
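Kinetic red-fluorescence monitoring (525/598 nm) tracks WRN helicase activity after 100 nM fluorophore-quencher forked duplex and 2 mM ATP are added to 20 nM enzyme pretreated 15 min at room temperature with compound.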
ADP-Glo interf: interferes with ADP-Glo detection without enzyme present | shares compounds with PI5P4Ka inh | ADP-Glo detection counter-screen, luciferase luminescence, no enzyme | Potency, µM (doses to about 76.9 µM), for inactives: top-dose activity change, negative = inhibition, usual class: inhibitors | 1,100 tested, under 10 active | AID 743285
TbPYK confirm: confirmation of Trypanosoma brucei pyruvate kinase inhibitors; shares compounds with PLK1 PBD inh; recombinant TbPYK, Kinase-Glo ATP luminescence; Potency, µM (highest dose often 76.9 µM), inactives show at the highest dose activity change, negative = inhibition, actives largely listed as inhibitors; hit rate 67% among 890; AID 720569; also: potency is read from the fitted curve at half-maximal effect; nearly all actives have a fitted effect of over 70% in size
TbPYK orthogonal: inhibits T. brucei pyruvate kinase in orthogonal ADP-Glo assay. shares compounds with PLK1 PBD inh. recombinant TbPYK, ADP-Glo luminescence, 60 min. Potency, µM (series often up to 76.9 µM), for the others: at the highest dose activity change, negative = inhibition, usual class: inhibitors. hit rate 62% among 890. AID 720584; also: potency is read from the fitted curve at half-maximal effect; nearly all actives have a fitted effect of over 75% in size
* marks the source's active call; other numbers are inactive results; ? = inconclusive; · = not tested or not shown; [ ] = dose if it differs, or a comment. Shown are actives, neighbours in structure and some others; about 3.3% of the full set was active somewhere. Unless noted, calls follow the shape of the dose curve; as a rule, active = well fitted curve in the direction sought with a large enough effect; inconclusive = small, poorly fitted or top-dose-only effect, or another doubt; inactive = no such curve, though single readings can be large; an effect the other way counts as inactive or inconclusive. Unless noted, % is scaled to controls: 0 for no effect and ±100 for the full control effect.

SMILES | PI5P4Ka inh | USP2a inh | USP1-UAF1 inh | PLK1 PBD inh | WRN helicase inh | TbPYK confirm | TbPYK orthogonal | others
O=C(Nc1ccc2nc(SCC(=O)N3CCCC3)sc2c1)c1ccccc1 | · | · | 7% | · | · | · | ·
Fc1cccc(Cc2c(-c3ccco3)nc3ccc(Cl)cn23)c1 | -51* | · | · | 24µM* | -24% | -28% | ? | ADP-Glo interf=-4%
O=C(O)C1CCc2sc3[nH]c(=S)n(-c4ccccc4)c(=O)c3c21 (stereo unspecified) | ? | 0% | -14% | ? | -14% | 2µM* | 3.2µM*
O=C(CSc1nnc(-c2ccco2)c(-c2ccco2)n1)c1ccccc1 | ? | 0% | -11% | 17µM* | ? | 14µM* | 20µM*
Oc1ccc(N2CCN(C(c3cccs3)c3nnnn3CCc3ccccc3)CC2)cc1 (stereo unspecified) | -15 | 0% | -9% | -5% | -3% | 4.5µM* | 22µM*
CC(C)(C)c1cc(C(=S)N2CCN(CCO)CC2)cc(C(C)(C)C)c1O | · | -1% | -9% | 9.5µM* | -27% | 3.5µM* | 7.9µM*
CCCCN(C)CCNC(=O)c1ccc(Cn2c(=O)[nH]c3cc(OC)c(OC)cc3c2=O)cc1 | · | · | -13% | · | · | · | ·
COC(=O)c1scc(C)c1S(=O)(=O)Nc1ccc(C)cc1 | 0 | -2% | -2% | ? | -13% | 5.6µM* | 4µM*
Cn1c(=O)c2sccc2n2c(CCCC(=O)NCc3ccccc3)nnc12 | · | · | 10% | · | · | · | ·
O=C(O)c1sccc1Oc1ccc(F)cc1[N+](=O)[O-] | 0 | -1% | 2% | -12% | -17% | · | ·
Cc1ccc(S(=O)(=O)N(C(=O)c2ccco2)c2cc3sc(=O)oc3c3ccccc23)cc1 | -56* | 2% | -8% | -7% | 56µM* | -29% | ? | ADP-Glo interf=-1%
Cc1ccc(/C=C/C(=O)NCc2ccc(S(N)(=O)=O)cc2)o1 | ? | 7% | -23% | 27µM* | ? | 6.3µM* | 1.6µM*
Cc1ccc2nc(-c3ccccn3)c(N)n2c1 | -19 | · | · | -1% | 1% | 28µM* | 11%
Cn1c2ccccc2c2ccc3c(c21)C(=O)C=CC3=O | -72* | · | ? | 12µM* | ? | -28% | -21%
COc1cccc2c1cc1c(=O)n(CC(=O)N3CCN(c4cccc(C(F)(F)F)c4)CC3)nc(C)n12 | · | · | -22% | · | · | · | ·
CCOc1ccccc1-n1c(=S)sc2c(=O)n(-c3ccc(C)cc3)c(=S)[nH]c21 | -22 | -1% | -12% | 6.7µM* | 0% | 4.5µM* | 6.3µM*
CCN1CCN(C(=S)c2ccc(Cl)cc2)CC1 | ? | 1% | -6% | 2.1µM* | -32% | 0.25µM* | 1.6µM*
COc1ccc(N2CSC3=C(C#N)C(c4cccc(OC)c4OC)CC(=O)N3C2)cc1 (stereo unspecified) | -51* | 1% | -18% | 7.5µM* | 6% | 1.6µM* | 1.4µM* | ADP-Glo interf=-14%
CCC(=O)N1CCc2cc(Br)cc(S(=O)(=O)N3CCCC(C(=O)Nc4cccc(Cl)c4C)C3)c21 (stereo unspecified) | · | · | -26% | · | · | · | ·
COc1ccccc1CNS(=O)(=O)c1cc(C)ccc1OC | 3 | -2% | -19% | -2% | -15%[57.1 µM] | · | ·
Cc1cccc(C(=O)Oc2csc(=S)n2C(=O)c2cccc(C)c2)c1 | · | 5% | -24% | 4.7µM* | -16% | 1.3µM* | 2.5µM*
Fc1cccc(Cc2c(-c3ccco3)nc3ccc(Br)cn23)c1 | -64* | · | · | 24µM* | -32% | ? | ? | ADP-Glo interf=-4%
Cc1ccc(/C=C/C(=O)Nc2ccc(S(N)(=O)=O)cc2)o1 | -54* | 2% | -19% | 30µM* | -3% | 5µM* | 5.6µM*
Cc1cc(C)n2cnnc2n1 | 0 | 1% | -19% | -5% | 1% | · | ·
OC(c1ccccc1)c1nc(-c2ccccc2)cs1 (stereo unspecified) | 1 | · | · | -4% | 7%[57.1 µM] | · | ·
SMILES | PI5P4Ka inh | USP2a inh | USP1-UAF1 inh | PLK1 PBD inh | WRN helicase inh | TbPYK confirm | TbPYK orthogonal | others
COc1ccc(NC(=O)Cn2c(=O)n(-c3cccc(C(F)(F)F)c3)c(=O)c3sccc32)cc1 | · | · | -7% | · | · | · | ·
CCc1ccccc1N1CSC2=C(C#N)C(c3ccccc3F)CC(=O)N2C1 (stereo unspecified) | -60* | 1% | -20% | 19µM* | -1% | 1.1µM* | 1.8µM* | ADP-Glo interf=-8%
O=C(OCc1cccc(C(F)(F)F)c1)c1ccc(-c2nnn(Cc3ccc(F)cc3)n2)cc1 | · | · | -12% | · | · | · | ·
N#Cc1cc(-c2ccccc2)nn1-c1ccccc1 | -80* | -9% | -28% | 6µM* | -6% | 2.5µM* | 3.2µM* | ADP-Glo interf=-11%
O=C(O)c1ccc(NS(=O)(=O)c2ccc3c(c2)C2C=CCC2C(c2ccccc2F)N3)cc1 (stereo unspecified) | -51* | -1% | -24% | ? | 35µM* | ? | ? | ADP-Glo interf=-3%
CCOC(=O)c1ccc(NC(=O)CC2C(=O)N(c3ccccc3)C(=O)N2C2CCCCC2)cc1 (stereo unspecified) | · | · | -17% | · | · | · | ·
CCOc1ccc(NC(=O)CN2CCSc3ccc(S(=O)(=O)N4CCCC4)cc32)cc1 | · | · | -25% | · | · | · | ·
CCOc1ccc(S(=O)(=O)N(C(=O)c2ccco2)c2cc3sc(=O)oc3c3ccccc23)cc1 | -58* | 1% | -21% | ? | ? | ? | ? | ADP-Glo interf=2%
CCOC(=O)c1cc(C)n(CC2CCC(C(=O)Nc3ccc(C(C)=O)cc3)CC2)c1C (stereo unspecified) | · | · | -14% | · | · | · | ·
CC1(C)CC(=O)C(C=Nc2ccccc2C(=O)O)=C(O)C1 | · | -1% | -9% | -9% | 0% | · | ·
O=C1NC(c2cccs2)Nc2sc3c(c21)CCCC3 (stereo unspecified) | -28 | 1% | -5% | ? | -24% | -18% | -20%
CCc1ccc2occ(CC(=O)Nc3ccc(OC)c(Cl)c3)c2c1 | · | · | -9% | · | · | · | ·
COc1cc(C2CC(=O)N3CN(Cc4ccco4)CSC3=C2C#N)ccc1OCc1ccccc1 (stereo unspecified) | -59* | -6% | ? | ? | -21% | ? | 1µM* | ADP-Glo interf=3%
N#Cc1ccc(COC(=O)CC(NC(N)=O)c2ccc(Cl)cc2)cc1 (stereo unspecified) | ? | 0% | -15% | 0% | 3% | · | · | ADP-Glo interf=4%
O=C(NCc1cccc(Br)c1)c1cnn(-c2ccc(F)cc2)c1-n1cccc1 | · | · | -15% | · | · | · | ·
